From PubChem BioAssay (NCATS) come the findings set out here.

Results filed as inconclusive are left out. Where a call stands in place of a potency, no number is given. Calls of active or inactive are those of the source. The call rests on the fitted dose curve; in most records, active means well fitted cell-killing curve with a large enough effect; inconclusive means small, poorly fitted or top-dose-only effect, or effect the other way; inactive means no such curve, though single readings can be large or run the other way. Peptide text beside a SMILES is read from it.
Potency means the concentration at half of the fitted maximal effect.

A short description of the assay: Quantitative High-Throughput drug screen in 47 multiple myeloma cell lines against the NCATS MIPE library collection: PCM6_Riken cell viability assay (AID 1919870). Further: nearly all actives have a fitted effect of over 30% in size. As to conditions: CellTiter-Glo ATP, 48 h; series mostly up to 45.8 µM. An excerpt:
PI: Beverly A. Mock Ph.D.
Laboratory of Cancer Biology and Genetics,
Center for Cancer Research, National Cancer Institute,
National Institute of Health, Bethesda, Maryland
Drug resistance and disease progression are common in multiple myeloma (MM) patients, underscoring the need for new therapeutic combinations. […] We hypothesized that effective combinations would reduce MYC expression and enhance p16 activity. […] These preclinical data identify potentially useful drug combinations for evaluation in drug-resistant MM and reveal potential mechanisms of combined drug sensitivity.
Described herein is the primary MIPE qHTS used to cherrypick compounds. Validated compounds were then further tested for potential synergistic activiy.
[1] Peat TJ, Gaikwad SM, Dubois W, Gyabaah-Kessie N, Zhang S, Gorjifard S, Phyo Z, Andres M, Hughitt VK, Simpson RM, Miller MA, Girvin AT, Taylor A, Williams D, D'Antonio N, Zhang Y, Rajagopalan A, Flietner E, Wilson K, Zhang X, Shinn P, Klumpp-Thomas C, McKnight C, Itkin Z, Chen L, Kazandijian D, Zhang J, Michalowski AM, Simmons JK, Keats J, Thomas CJ, Mock BA. Drug combinations identified by high-throughput screening promote cell cycle transition and upregulate Smad pathways in myeloma. Cancer Lett. 2023 Aug 1;568:216284. doi: 10.1016/j.canlet.2023.216284. Epub 2023 Jun 24. PMID: 37356470; PMCID: PMC10408729.
SEQUENCE No. (e.g., 1, 2, 3, etc.); […] (e.g., Cells, Incubation, Reagent, etc.); VALUE and DESCRIPTION.
1; Cells; 5 uL; white, solid bottom 1536-well Greiner assay plate.
2; Compounds; 23 nL; Kalypsis pin tool (Wako USA) equipped with a 1536-well pin head to transfer to the assay plates.
3; Incubation; 48 hours; 37C incubation.
4; Reagent;5uL; CellTiter Glo (Promega).
5; Detector; 425V; Luminescence; Viewlux PerkinElmer.
NOTES (numbers refer to Sequence numbers above)
1. The cell-based screening methods employed in this study were like those previously published. Briefly, the corresponding myeloma cell lines were screened in 1,536-well plates with 500 cells, 5-uL per well for inhibition of cell viability (assessed by measuring ATP levels with CellTiterGlo).
2. NCATS MIPE 4.0 library of approved and investigational drugs were added using the Kalypsis pin tool. Wells treated with DMSO only for 100% viability and media only for 0% viability were used as controls.
3. The assay plates were covered and incubated for 48 hours in a 37C, 5% CO2 incubator with controlled humidity.
4. After 48 hours, CellTilter-GloTM luminescent substrate mix (Promega) reagent was added to the assay plate and plates we incubated for 5 min at room temperature.
5. Signal was measured as median relative luminescence units on a ViewLux (PerkinElmer) multiplate reader.
[1] Heske CM, Davis MI, Baumgart JT, Wilson K, Gormally MV, Chen L, Zhang X, Ceribelli M, Duveau DY, Guha R, Ferrer M, Arnaldez FI, Ji J, Tran HL, Zhang Y, Mendoza A, Helman LJ, Thomas CJ. Matrix Screen Identifies Synergistic Combination of PARP Inhibitors and Nicotinamide Phosphoribosyltransferase (NAMPT) Inhibitors in Ewing Sarcoma. Clin Cancer Res. 2017 Dec 1;23(23):7301-7311. doi: 10.1158/1078-0432.CCR-17-1121. Epub 2017 Sep 12. PMID: 28899971; PMCID: PMC6636827.
In general terms: ATP-based viability assays read luminescence as a measure of living cells.
As to `CCCCc1ccc2nc(NC(=O)OC)[nH]c2c1`, the Potency was 0.0935 µM (active).
In the case of `Cc1ccc(S(=O)(=O)NC(=O)NN2CC3CCCC3C2)cc1` (stereo not given), the Potency is 20.9 µM (active).
In the case of `CN(C)c1ccc2nc3ccc(=[N+](C)C)cc-3sc2c1`, the Potency was 1.05 µM (active).
Take `O=c1c(O)c(-c2ccc(O)cc2O)oc2cc(O)cc(O)c12`: the Potency result was “inactive”.
For the compound `Cc1c(C(=O)NN2CCCCC2)nn(-c2ccc(Cl)cc2Cl)c1-c1ccc(Cl)cc1`, the Potency is 26.4 µM (active).
Then `COc1cc(C(C)=O)ccc1OCCCN1CCC(c2noc3cc(F)ccc23)CC1`, with 18.7 µM (active); and `O=P(O)(O)C(O)(Cn1ccnc1)P(=O)(O)O`, with “inactive”.
Then `CN1C(C(=O)Nc2ccccn2)=C(O)c2sccc2S1(=O)=O`, with “inactive”; and `O=C(NOCC1CC1)c1ccc(F)c(F)c1Nc1ccc(I)cc1Cl`, with 14.8 µM (active).
Then `CC(S)C(=O)NCC(=O)O` (stereo not given), with “inactive”; and `c1cnc2cc3c(cc2n1)C1CNCC3C1`, with “inactive”; and `COC(=O)C1=C(C)NC(C)=C(C(=O)OC(C)C)C1c1cccc2nonc12` (stereo not given), with 26.4 µM (active).
Take `O=c1ccc2ccc(O)c(O)c2o1`: the Potency is 13.2 µM (active).
On to `COC(=O)C1=C(C)NC(C)=C(C(=O)OCCCN2CCC(c3ccccc3)(c3ccccc3)CC2)C1c1cccc([N+](=O)[O-])c1` (stereo not given), for which the Potency result is “inactive”.
Take `COc1ccc(C2(C#N)CCC(C(=O)O)CC2)cc1OC1CCCC1` (stereo not given): the Potency is 16.6 µM (active).
On to `O=C(O)c1cn(-c2ccc(F)cc2)c2cc(N3CCNCC3)c(F)cc2c1=O`, for which the Potency result is “inactive”.
As to `C[C@H](Cc1ccc(O)c(O)c1)[C@@H](C)Cc1ccc(O)c(O)c1`, the Potency is 18.7 µM (active).
In the case of `Cc1cccc(C#Cc2ccccc2)n1`, the Potency result is “inactive”.
For the compound `CCCCCCCCOc1ccccc1C(=O)Nc1ccc(C(=O)OCC[N+](C)(CC)CC)cc1`, the Potency is 16.6 µM (active).
Then `S=c1nc[nH]c2nc[nH]c12`, with 5.9 µM (active); and `CNC[C@@H](O)[C@@H](O)[C@H](O)[C@H](O)CO`, with “inactive”; and `CN(C)c1ccc(O)c2c1C[C@H]1C[C@H]3[C@H](N(C)C)C(=O)C(C(N)=O)=C(O)[C@@]3(O)C(=O)C1=C2O`, with 18.7 µM (active).
On to `Nc1cc(C(Cl)=C(Cl)Cl)c(S(N)(=O)=O)cc1S(N)(=O)=O`, for which the Potency entry is “inactive”.
For the compound `CCCCC(CC)COC(=O)C(C#N)=C(c1ccccc1)c1ccccc1` (stereo not given), the Potency entry was “inactive”.
For `COc1cc(Nc2c(C#N)cnc3cc(OCCCN4CCN(C)CC4)c(OC)cc23)c(Cl)cc1Cl` the value was 1.87 µM (active); for `COC(=O)[C@H](Cc1ccccc1)NC(=O)[C@@H](N)CC(=O)O` (H-Asp-Phe-OMe), “inactive”.
Then `CCN(CC)C(=S)SSC(=S)N(CC)CC`, with 0.001 µM (active); and `Cc1nc2n(c(=O)c1CCN1CCC(c3noc4cc(F)ccc34)CC1)CCCC2`, with “inactive”.
For the compound `Cc1nc(Nc2ncc(C(=O)Nc3c(C)cccc3Cl)s2)cc(N2CCN(CCO)CC2)n1`, the Potency was 5.26 µM (active).
Then `CC(C)C[C@H](NC(=O)[C@H](Cc1ccccc1)NC(=O)c1cnccn1)B(O)O`, with 0.0105 µM (active); and `COCCCOc1ccnc(CS(=O)c2nc3ccccc3[nH]2)c1C` (stereo not given), with “inactive”.
With `O=C(CCc1ccc(O)cc1)c1c(O)cc(O)cc1O`, the Potency is 0.235 µM (active).
For the compound `CN(C)CCCC1(c2ccc(F)cc2)OCc2cc(C#N)ccc21` (stereo not given), the Potency result was “inactive”.
For `CC(C)(S)[C@@H](N)C(=O)O` the value was “inactive”; for `C[C@@H](N)C1CCC(C(=O)Nc2ccncc2)CC1` (stereo not given in full), 14.8 µM (active).
For the compound `O=C(O)c1cccc(-c2noc(-c3ccccc3F)n2)c1`, the Potency result is “inactive”.
On to `COc1c2occc2cc2ccc(=O)oc12`, for which the Potency result is “inactive”.
For `O=C1c2c(O)cc(O)cc2OC(c2ccc(O)c(O)c2)C1O` (stereo not given) the value was “inactive”; for `Clc1ccc(C(Cn2ccnc2)OCc2c(Cl)cccc2Cl)c(Cl)c1` (stereo not given), 14.8 µM (active).
Then `CN(C)CCc1c[nH]c2ccc(Cn3cncn3)cc12`, with “inactive”.
